Reference: PubChem BioAssay
Values joined by “and” are separate entries in the source; they are usually repeats but may differ in a detail not shown here. Identical values can stand only once. Unmarked numbers belong to inactive results. Active and inactive are the calls of the source. No stated cut-off is given here; in the data, active means fold change permeability below about 0.7 or above about 1.3; inactive means in between.

Experiment: modulators of brain endothelial barrier permeability, primary screen, cell-based, FITC-avidin fluorescence, HTS (AID 1963498); further: test concentration not given here
Details: actives lie on both sides

Structure (SMILES) | fold change permeability
CN1C2CCC1CC(OC(c1ccccc1)c1ccccc1N)C2 (stereo unspecified) | 1.1
C=CCN1CC[C@]23c4c5ccc(O)c4O[C@H]2C(=O)CC[C@@]3(O)[C@H]1C5 | 1
CN[C@@H]1Cc2cccc3[nH]c(=O)n(c23)C1 | 0.8
CCn1cc(C(=O)O)c(=O)c2ccc(C)nc21 | 0.9
C[N+]1(C)CCN(c2ccccc2)CC1 | 1.2
COc1cc(C(O)CN)ccc1O (stereo unspecified) | 0.9
CCN(CC)c1ncnc2c1ncn2[C@@H]1O[C@H](COP(=O)(O)OP(=O)(O)C(Br)(Br)P(=O)(O)O)[C@@H](O)[C@H]1O | 1.1
O=C(O)[C@@H]1CCN1 | 1
CCCN(CCC)[C@@H]1CCc2cccc(O)c2C1 | 1.2
Fc1ccc(C(OCCN2CCN(CCCc3ccccc3)CC2)c2ccc(F)cc2)cc1 | 1.6 (active)
NC(Cc1cc(O)c(O)cc1O)C(=O)O (stereo unspecified) | 0.9
CC(N)c1cccc(Cl)c1Cl (stereo unspecified) | 1.1
NC(N)=NOCC[C@H](N)C(=O)O | 1 and 0.8
CN1CC[C@@]2(C)c3cc(OC(=O)Nc4ccccc4)ccc3N(C)[C@@H]12 | 1.4 (active)
N[C@@H]1C[C@H]1c1ccccc1 | 0.9
Nc1ccncc1 | 0.9
C#C[C@]1(O)CC[C@H]2[C@@H]3CCC4=Cc5nc6nc7ccccc7n6cc5C[C@]4(C)[C@H]3CC[C@@]21C | 1.8 (active)
CO[C@H]1CC[C@@H](O[C@H]2C[C@H]([C@]3(C)CC[C@]4(C[C@H](O)[C@@H](C)[C@@H]([C@@H](C)/C=C(\C)C(=O)[C@H](C)C[C@H](C)C(=O)O)O4)O3)O[C@]3(O[C@@H]([C@H]4O[C@@](O)(CO)[C@H](C)C[C@@H]4C)C[C@@H]3C)[C@@H]2C)O[C@@H]1C | 1.3 (active)
N#Cc1ccc(N2CCN(C(=O)COc3ccc4[nH]cc(CCN)c4c3)CC2)cc1 | 1
CCC1(C2=NCCN2)Cc2ccccc2O1 (stereo unspecified) | 1
NCC1(CC(=O)O)CCCCC1 | 0.9
CN1CCC(c2c[nH]c3ccc(O)cc23)CC1 | 1
CC(NC(C)(C)C)C(=O)c1cccc(Cl)c1 (stereo unspecified) | 1
CC[N+](CC)(CC)CC | 1.1
Cc1cccc(C)c1NC1=NCCCS1 | 1.9 (active)
NCC(CP(=O)(O)O)c1ccc(Cl)cc1 (stereo unspecified) | 1

Structure (SMILES) | fold change permeability
NCCc1ccc(O)cc1 | 0.7 (active)
CCN1CCN(C(=O)Cc2ccc(Nc3ncc(F)c(Nc4ccc(C(=O)Nc5ccccc5Cl)cc4)n3)cc2)CC1 | 1.1
CC(C)=CCOc1c2occc2cc2ccc(=O)oc12 | 1.5 (active)
CC(C)[C@H]1CN[C@H](C(=O)O)[C@H]1CC(=O)O | 1.1
CC(=O)c1c(O)c(C)c(O)c(Cc2c(O)c3c(c(C(=O)/C=C/c4ccccc4)c2O)OC(C)(C)C=C3)c1O | 2 (active)
CN1C2C=C(c3sccc3Br)CC1CC2 (stereo unspecified) | 0.9
CN(c1nc2ccccc2s1)C1CCN(C[C@H](O)COc2ccc(F)c(F)c2)CC1 | 1.6 (active)
NC(CCP(=O)(O)O)C(=O)O (stereo unspecified) | 1
c1ccc2sc(C3(N4CCCCC4)CCCCC3)cc2c1 | 1
COc1cc2c3c(c1OC)-c1ccccc1C[C@H]3N(C)CC2 | 1.9 (active)
O=C1CCCN1CC#CCN1CCCC1 | 0.8
COc1cc([C@@H]2c3cc4c(cc3[C@H](O)[C@H]3COC(=O)[C@H]23)OCO4)cc(OC)c1OC | 1.2
C#CCOC(=O)C1=CCCN(C)C1 | 1
CN[C@@H]1C[C@@H](c2ccc(Cl)c(Cl)c2)c2ccccc21 | 1.2
CNc1ccc2oc(C[C@H]3O[C@@]4(CC[C@H]3C)O[C@H]([C@H](C)C(=O)c3ccc[nH]3)[C@H](C)C[C@H]4C)nc2c1C(=O)O | 1.2
NC(=O)CI | 1.2
O=C1C=CC(=O)C=C1 | 1
Cc1c(F)cccc1[C@H]1COC(N)=N1 | 1
NC(=O)CN1CCCC1=O | 1.2
NCCc1c[nH]c2ccc(C(N)=O)cc12 | 1
O=C(O)CC[N+](=O)[O-] | 0.9
CP(=O)(O)C1=CCNCC1 | 1.4 (active)
CCN1C[C@]2(COC)[C@H](O)C[C@H](OC)[C@]34C1[C@H]([C@H](OC)[C@H]23)[C@]1(OC(C)=O)[C@H]2[C@@H](OC(=O)c3ccccc3)[C@](O)(C[C@H]24)[C@@H](OC)[C@@H]1O | 1
COc1ccc2c(c1OC)C(=O)O[C@H]2[C@@H]1c2cc3c(cc2CCN1C)OCO3 | 1.2
CC(C)NC(C)Cc1ccc(I)cc1 (stereo unspecified) | 1.8 (active)
